Experimental data taken from article PMC4336329 (PLoS ONE, 2015).
The campaign covered roughly 310,000 compounds. About 14,000 (4.5%) showed an effect of 50% or more. Effects have a minus sign here. The sample holds strong results, similar compounds and a random draw of the others, so the mix is not that of the screen.

These compounds were tested against human ether-à-go-go-related gene (hERG) potassium channel (human, UniProt Q12809) (assay: primary screen, population patch clamp on CHO cells stably expressing hERG; higher = less effect of the substance).
Chain of human ether-à-go-go-related gene (hERG) potassium channel (Q12809 whole entry, looked up): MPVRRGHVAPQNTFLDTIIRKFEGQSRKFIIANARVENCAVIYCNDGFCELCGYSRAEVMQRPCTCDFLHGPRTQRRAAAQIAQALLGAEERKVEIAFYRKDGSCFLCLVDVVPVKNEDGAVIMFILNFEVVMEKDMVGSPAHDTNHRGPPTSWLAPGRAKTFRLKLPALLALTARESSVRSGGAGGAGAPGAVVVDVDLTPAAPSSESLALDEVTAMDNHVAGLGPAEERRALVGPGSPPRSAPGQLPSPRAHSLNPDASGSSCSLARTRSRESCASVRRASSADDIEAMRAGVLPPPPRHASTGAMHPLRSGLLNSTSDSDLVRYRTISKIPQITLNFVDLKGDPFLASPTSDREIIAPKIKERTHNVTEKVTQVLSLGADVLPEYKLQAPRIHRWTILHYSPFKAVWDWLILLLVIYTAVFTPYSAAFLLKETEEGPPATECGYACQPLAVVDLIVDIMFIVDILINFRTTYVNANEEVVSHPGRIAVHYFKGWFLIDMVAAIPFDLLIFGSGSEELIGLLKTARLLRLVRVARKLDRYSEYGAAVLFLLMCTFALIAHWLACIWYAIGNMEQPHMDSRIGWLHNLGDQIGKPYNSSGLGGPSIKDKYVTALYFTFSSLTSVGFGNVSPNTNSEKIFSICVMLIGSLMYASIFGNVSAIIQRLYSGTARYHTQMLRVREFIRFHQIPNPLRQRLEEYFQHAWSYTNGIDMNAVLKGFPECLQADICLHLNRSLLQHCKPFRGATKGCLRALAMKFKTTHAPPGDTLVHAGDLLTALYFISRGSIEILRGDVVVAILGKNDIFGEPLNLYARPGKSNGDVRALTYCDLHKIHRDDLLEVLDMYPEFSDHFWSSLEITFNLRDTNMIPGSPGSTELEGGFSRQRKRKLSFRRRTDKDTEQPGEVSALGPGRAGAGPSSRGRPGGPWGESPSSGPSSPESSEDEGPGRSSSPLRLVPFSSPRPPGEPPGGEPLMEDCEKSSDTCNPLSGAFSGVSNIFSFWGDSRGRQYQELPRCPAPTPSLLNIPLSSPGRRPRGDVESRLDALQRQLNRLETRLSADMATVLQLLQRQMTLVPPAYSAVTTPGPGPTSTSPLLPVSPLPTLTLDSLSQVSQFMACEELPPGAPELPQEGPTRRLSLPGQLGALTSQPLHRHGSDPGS
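Note: peak tail current of the secondary pulse compared with the same well before compound.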

Row | SMILES | hERG current change (%, negative = inhibition) at 10uM [%]
1 | CCC(=O)Nc1ccc(NC(=S)NC(=O)c2cc3ccccc3o2)cc1 | 7.15
2 | CCNC(=O)c1sc2cc(C)ccc2c1Cl | -3.25
3 | CCCCn1c(SCc2cccnc2)nc2c1c(=O)n(C)c(=O)n2C | -28
4 | O=C(Nc1ccc(Cl)cc1)N1CCN(C(=O)C2CCCO2)CC1 (stereo not drawn) | 14.9
5 | COc1ccccc1NC(=O)Nc1nc(CC(=O)NCc2cccnc2)cs1 | -13.3
6 | CCOC(=O)c1sc2ncnc(N3CCN(CC)CC3)c2c1C | -63.9
7 | CCOc1ccccc1CN1CCN(Cc2cc(=O)c3ccccc3[nH]2)CC1CCO (stereo not drawn) | -66.6
8 | Cc1cc(C)c(N(C(=O)c2csnn2)C(C(=O)NC(C)(C)C)c2ccncc2)c(C)c1 (stereo not drawn) | 9.01
9 | CS(=O)(=O)NC1c2cccc3cccc(c23)C1Sc1nncn1/N=C/c1ccco1 (stereo not drawn) | -21.1
10 | CCOc1ccc(C(=S)N2CCN(C)CC2)cc1 | -82.2
11 | COc1c(Cl)cc(Cl)cc1C(=O)Nc1ccc(CN2CCOCC2)cc1 | 8.37
12 | CC(=O)Nc1ccc(-c2cc(C(=O)O)c3ccccc3n2)cc1 | 17.2
13 | COCCCn1c(C(=O)NC2CCCCC2C)cc2c(=O)n3cccc(C)c3nc21 (stereo not drawn) | -12
14 | Cc1ccc(CN2CCN(Cc3ccc(C)s3)CC2CCO)cc1 (stereo not drawn) | -73.3
15 | Cc1cc2nc(C)n(CCCNC(=O)Nc3ccc(F)cc3)c2cc1C | -49.9
16 | Clc1ccc2[nH]c3c(NCC4CCCO4)ncnc3c2c1 (stereo not drawn) | -16.2
17 | CC(C)(C)/C=N/NC(=O)CNC(=O)c1ccc2c(c1)OCCO2 | 15.6
18 | CN(C)c1ccc(N2C(=NC(=O)COc3ccccc3)SC3CS(=O)(=O)CC32)cc1 (stereo not drawn) | 23.7
19 | OCC1(Cc2ccccc2)CCN(CCCC2CCCC2)CC1 | -76.8
20 | Cc1c(C(=O)N2CCN(S(C)(=O)=O)CC2)oc2ccccc12 | 3.49
21 | CCOC(=O)N1CCN(C(=O)c2cc(COc3cccc(C(C)=O)c3)on2)CC1 | 1.62
22 | CCOc1ccc(NC(=O)CSc2nnc(-c3ccccc3)n2N)cc1 | 6.02

Row | SMILES | hERG current change (%, negative = inhibition) at 10uM [%]
23 | O=C(O)c1cc(-c2ccc(Cl)cc2)n(-c2ccc(Cl)cc2)n1 | 38.2
24 | COc1ccc(C(c2c(NC(=O)c3ccco3)sc(C)c2C)N2CCOCC2)cc1OC (stereo not drawn) | -15
25 | N#Cc1c(N)n(CCNC(=O)c2cccs2)c2nc3ccccc3nc12 | 10.4
26 | Cc1ccc(N=C2C(=O)Nc3ccccc32)cc1C | 7.9
27 | COc1ccc(N2C(=O)CC(N3CCN(c4ccccc4OC)CC3)C2=O)cc1 (stereo not drawn) | 6.7
28 | CC(C)n1c(=O)c(C=Nc2ccc(F)cc2)c(O)n(Cc2ccco2)c1=O | -19.7
29 | COc1ccc(OC)c(S(=O)(=O)N2CCN(CC(O)COc3ccccc3)CC2)c1 (stereo not drawn) | -34.7
30 | Cc1cc(=O)oc2cc(OCC(=O)NC3CCCC3)ccc12 | -67.2
31 | O=C(NC1CCN(C(=O)Nc2cccc(Cl)c2)CC1)c1ccccc1 | 1.02
32 | O=C(CNC(=O)c1cccs1)NCC(=O)OCc1ccc(Cl)cc1 | -17.5
33 | Cc1nnc(C)c2c(C)n(C(C)c3ccccc3)c(C)c12 (stereo not drawn) | -20.7
34 | O=[N+]([O-])c1ccc(C(O)CN2CCN(c3ccccc3)CC2)cc1 (stereo not drawn) | -50.3
35 | C=CCn1c(SCC(=O)N2CCCC2=O)nc2sc(CC)cc2c1=O | -70.9
36 | O=C(c1ccc(-n2cncn2)c([N+](=O)[O-])c1)N1CCN(S(=O)(=O)c2ccccc2Br)CC1 | -70.3
37 | O=C(c1ccc2c(c1)ncn2C1CCCCCC1)N1CCC2(CC1)OCCO2 | -2.37
38 | CCOC(=O)c1c(NC(=O)c2cccs2)sc(C)c1C | 3.46
39 | CCOC(=O)c1cccc(N2C(=O)c3ccccc3S2(=O)=O)c1 | -59.5
40 | CCOc1ccc(N(CC(=O)NC2CCCC2)C(=O)CCCC(=O)Nc2ccccn2)cc1 | -10.8
41 | N#Cc1ccc(CSc2nnc(-c3ccccn3)n2-c2ccccc2)cc1 | -42.1
42 | O=C(Nc1ccccc1)N1CCCN(Cc2ccccc2F)C1 | -8.48
43 | CCOC(=O)CCNC(C)C1COc2ccccc2O1.O=C(O)C(=O)O (stereo not drawn) | 1.93
44 | CC(C)(Oc1ccc(Cl)cc1)C(=O)N(Cc1ccccc1)c1ccccn1 | -7.15

Row | SMILES | hERG current change (%, negative = inhibition) at 10uM [%]
45 | Cn1cc(CN2CC3C[C@@H]4CC2C[C@H](C3)C4)c(-c2ccc3c(c2)OCCO3)n1 | -8.66
46 | CCCC[N+]12C3C[C@H](C4[C@H](O)[C@]5(C[C@@H]41)c1ccccc1N(C)[C@@H]35)[C@H](CC)[C@H]2O.[I-] (stereo partly drawn) | -56.4
47 | O=C(NCc1ccccc1CN1CCCC1)c1cccc(S(=O)(=O)N2CCOCC2)c1 | -44.5
48 | CN(Cc1ccccc1)C(=O)COC(=O)c1cc([N+](=O)[O-])ccc1N1CCOCC1 | -56.7
49 | O=[N+]([O-])c1ccc(-n2ccnc2)cc1 | 7.95
50 | O=C(Nc1cccc(C(=O)N2CCCCCC2)c1)c1ccco1 | -14.5
51 | CC(C)N(CCNC(=O)c1ccc(CS(=O)(=O)c2c(Cl)cccc2Cl)o1)Cc1ccccc1 | -70.6
52 | O=C(c1cc(=O)[nH]c2ccccc12)N1CCc2ccccc2C1 | 11
53 | Cc1cc2c(=O)n(Cc3ccco3)c(SCC(=O)c3ccc(Cl)s3)nc2s1 | -18.6
54 | O=S(=O)(Nc1ncccn1)c1ccc(NS(=O)(=O)c2cc(Cl)ccc2Cl)cc1 | 31.6
55 | COc1ccc(NC(=O)C(=O)NCCN2CCN(C(=O)c3cccc(Br)c3)CC2)cc1 | -31
56 | CC1(C)Cc2c(cnn2-c2cccc(F)c2)C(NC(=O)c2ccc(=O)[nH]n2)C1 (stereo not drawn) | -70.2
57 | N=c1c2ccccc2nc2n1CCCCCCCCCCC2 | -62
58 | Cc1ccc(CNC(=O)CN2C(=O)COc3ccc(S(=O)(=O)N4CCCCC4)cc32)o1 | 16
59 | Cl.c1ccc(CNc2nc(NCc3ccccc3)c3ccccc3n2)cc1 | 2.65
60 | O=C1C2C3C=CC(C3)C2C(=O)N1c1ccc(-c2nc3ccccc3o2)cc1 (stereo not drawn) | 15.6
61 | COC(=O)c1cc(NC(=O)Cn2nc(C)n3cccc3c2=O)cc(C(=O)OC)c1 | 4.88
62 | CN(Cc1ccccc1)C(=O)c1ccc(NC(=O)Cc2cccc(NC(=O)C3CCN(C(=O)C4CCCCC4)CC3)c2)cc1 | 8.47
63 | Cc1cccc(NC(=O)CSc2nnnn2-c2cccnc2)c1 | -6.57
64 | Cc1nc2cc(NC(=O)Nc3ccc(N4CCOCC4)cc3)ccc2n1C | 6.34
65 | Cn1cc(CNCc2cnc3ccccn23)c(-c2ccc(Oc3ccccc3)cc2)n1 | -50
66 | CCN1CCCC1CNCc1ccccc1OCc1ccc(F)cc1.Cl (stereo not drawn) | -65

Row | SMILES | hERG current change (%, negative = inhibition) at 10uM [%]
67 | COc1ccc(NC(=O)NNC(=O)C(C)Oc2ccc3ccccc3c2)cc1OC (stereo not drawn) | -16.2
68 | COc1ccc(CCN2C(=O)N(c3ccc(OC)cc3)C(=O)C2CC(=O)Nc2ccc(OC)cc2)cc1 (stereo not drawn) | 7.46
69 | CCCCn1c(=O)c(C(=O)Nc2ccccc2S(N)(=O)=O)c(O)c2ccccc21 | -12.3
70 | Cc1cccc(CCN2C(N(C)C)=NC[C@@H]2CC(C)C)c1 | -18.1
71 | Cc1ccc(/C=C/C(=O)NCc2ccccn2)o1 | -26.4
72 | Cc1cccc(NC(=S)NCCN(C2CCCCC2)C2CCCC2)c1 | -70.3
73 | CCN1CCN(S(=O)(=O)c2ccc(Cl)c(C(=O)N(C)Cc3cccs3)c2)CC1 | -14.6
74 | COc1ccc(OC)c(-c2nc(C(=O)NC3CCN(Cc4ccccc4)CC3)cc3c2[nH]c2ccccc23)c1 | -43.5
75 | Cc1ccccc1/C=N/n1c(-c2ccccn2)n[nH]c1=S | 14.7
76 | CCOC(=O)c1sc(N(Cc2ccccc2)C(=O)CSc2nnc(C3CC3)n2N)nc1C | -26.7
77 | Oc1ccccc1/C=N/NC(=S)NC1CC2CC1C1C=CCC21 (stereo not drawn) | 27.3
78 | CCC(=O)Oc1ccc(-c2cnc3ccccc3n2)cc1 | 13.5
79 | O=C(c1ccc(F)cc1)N1CCN(c2ccc(N3CCOCC3)nn2)CC1 | -12
80 | CN=C1S/C(=C\c2ccc(OCC(=O)OC)c(OC)c2)C(=O)N1C | 12.6
81 | CC1=C[C@H]2OC(=O)[C@@H](C)[C@H]2C[C@@H]2[C@H]1C[C@@H](O)[C@@]2(C)O | 6.22
82 | CCOC(=O)C1=c2s/c(=C\c3cccnc3)c(=O)n2C(N)=C(C(=O)OC)C1c1cccnc1 (stereo not drawn) | 14.7
83 | O=C(c1cc(F)ccc1F)C1CCCN(Cc2cccn2-c2ccccn2)C1 (stereo not drawn) | -77.9
84 | COc1cc(NC(=O)CSc2c3c(nc4ccccc24)CCC3)cc(OC)c1OC | -7.51
85 | Cc1cccc(N(C(=O)Cc2cccs2)C(C(=O)NC2CCCC2)c2ccncc2)c1 (stereo not drawn) | 8.83
86 | O=C(c1cccc(-n2cccc2)c1)N1CCN(S(=O)(=O)c2ccc(F)cc2)CC1 | -34.7
87 | CC(C)c1ccc(NC(=O)c2ccc(Br)o2)cc1 | 3.82
